TDP1 block = TDP1 (human) enzyme inhibition; Q9NUW8; AID 485290; Potency, µM (highest dose often 130 µM), actives largely listed as inhibitors; 350,000 compounds, 0.28% hits; recombinant TDP1, AlphaScreen DNA substrate cleavage; further: nearly all actives have a fitted effect of over 40% in size
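Recombinant E. coli-expressed Tdp1 (1 nM) preincubated with compound 15 min at RT, then 5'-biotin/3'-phosphotyrosine-FITC DNA substrate (15 nM) added for 5 min. AlphaScreen beads (10 ug/ml) added, 10 min RT; tyrosine-FITC cleavage read as signal loss.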
DT40 TDP1 no CPT = qHTS for Inhibitors of human tyrosyl-DNA phosphodiesterase 1 (TDP1): qHTS in cells in absence of CPT; 420,000 compounds, 15% hits; Potency, µM (top dose mostly 46.2 µM), most hits filed as inhibitors; DT40 Tdp1-/- hTDP1 cells, no CPT, ATP luminescence, 48 h; further: nearly all actives have a fitted effect of over 55% in size
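Stably hTDP1-transfected Tdp1-null chicken DT40 cells were treated with library compounds minus camptothecin and grown for at least 48 hr at 37 °C, after which cellular ATP was quantified by luminescence.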
DT40 TDP1 CPT = DT40-hTDP1 cell growth loss with CPT; Potency, µM (top dose mostly 46.2 µM), hits mostly inhibitors; AID 686979; chicken DT40 Tdp1-/-;hTDP1 cells + 20 nM CPT, ATP luminescence, 48 h; 420,000 compounds, 12% hits; further: nearly all actives have a fitted effect of over 55% in size
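Chicken DT40 Tdp1-/- cells complemented with human TDP1, 400 cells/well, exposed to compounds plus 20 nM camptothecin for at least 48 h at 37 C; viability read as ATP content by CellTiter-Glo luminescence.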
GCN5L2 inh = blocks human GCN5L2 histone acetyltransferase | GCN5L2 HAT assay, ThioGlo1 CoA-SH fluorescence | Potency, µM (titrated, usually from 58.9 µM), most hits filed as inhibitors | 390,000 compounds, 0.21% hits
Target sequence (Q92830 whole entry, looked up): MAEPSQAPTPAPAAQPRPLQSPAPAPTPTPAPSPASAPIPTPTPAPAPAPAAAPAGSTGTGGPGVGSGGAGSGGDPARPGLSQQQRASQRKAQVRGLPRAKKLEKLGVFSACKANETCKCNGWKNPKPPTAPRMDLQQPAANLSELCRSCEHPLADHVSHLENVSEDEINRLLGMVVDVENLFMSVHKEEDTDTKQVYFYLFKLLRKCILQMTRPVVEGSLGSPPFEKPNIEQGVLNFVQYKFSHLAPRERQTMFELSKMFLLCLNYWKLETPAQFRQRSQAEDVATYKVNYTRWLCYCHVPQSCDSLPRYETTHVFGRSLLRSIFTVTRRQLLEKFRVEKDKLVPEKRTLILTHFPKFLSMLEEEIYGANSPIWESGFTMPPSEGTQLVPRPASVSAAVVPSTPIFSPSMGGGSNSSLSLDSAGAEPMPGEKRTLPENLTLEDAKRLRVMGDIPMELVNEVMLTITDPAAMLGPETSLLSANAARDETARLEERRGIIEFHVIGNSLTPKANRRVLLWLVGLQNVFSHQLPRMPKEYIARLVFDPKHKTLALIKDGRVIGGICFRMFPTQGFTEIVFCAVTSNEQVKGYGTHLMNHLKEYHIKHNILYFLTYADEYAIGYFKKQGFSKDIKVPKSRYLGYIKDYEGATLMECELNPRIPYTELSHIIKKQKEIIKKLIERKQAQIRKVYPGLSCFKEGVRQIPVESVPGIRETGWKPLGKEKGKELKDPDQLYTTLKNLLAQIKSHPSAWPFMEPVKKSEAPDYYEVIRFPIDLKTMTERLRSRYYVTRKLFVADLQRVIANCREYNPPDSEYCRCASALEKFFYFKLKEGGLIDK
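Preincubate 20nM GCN5L2 with compound 15 min, RT → add 50uM ThioGlo1 + 75uM H3(1-25) + 70uM acetyl-CoA → read fluorescence 0 and 20 min. Primary qHTS; fluorescent artifacts likely.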
PLK1 PBD inh = inhibitors of human PLK1 polo-box domain binding. Plk1 PBD binding of FITC phosphopeptide, fluorescence polarization. 360,000 compounds, 2.8% hits. P53350. Potency, µM, actives largely listed as inhibitors. AID 720504; further: series mostly up to about 57 µM; nearly all actives have a fitted effect of over 65% in size
VDR inhibitor = inhibitors of human vitamin D receptor; P11473; VDR-SRC2-3 peptide fluorescence polarization, 2 h; Potency, µM, usual class: inhibitors; 400,000 compounds, 0.93% hits; AID 504847
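Signal is fluorescence polarization, reporting how far test compounds block the interaction of VDR with the SRC2-3 coregulator peptide after a 2 h room-temperature incubation.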
A number is an active result; . = inactive; ? = inconclusive; / = not tested or not shown; [ ] = remark or other dose. Most compounds without a hit are left out; they make up all but 18% or so of the library. The call rests on the fitted dose curve; in most records, active means well fitted curve in the direction sought with a large enough effect; inconclusive means small, poorly fitted or top-dose-only effect, or another doubt; inactive means no such curve, though single readings can be large; an effect the other way counts as inactive or inconclusive.

SMILES | TDP1 block | DT40 TDP1 no CPT | DT40 TDP1 CPT | GCN5L2 inh | PLK1 PBD inh | VDR inhibitor
Cc1ccc(C)c(N2CCN(C(=O)c3cccn4c(=O)c5ccccc5nc34)CC2)c1 | . | ? | ? | . | / | .
CCCN(CCC)C(=O)Cc1c(-c2ccc(Cl)cc2)nc2ccc(Cl)cn12 | / | ? | . | / | / | /
CN1C(=O)C(=Cc2coc3ccccc3c2=O)C(=O)N(C)C1=O | . | 23µM | ? | . | 19µM | ?
O=C(Oc1ccccc1)N1CCC2(CCN(Cc3ccccc3)CC2)CC1 | / | . | . | . | / | .
CCOc1cc2c(cc1OCC)-n1cccc1C(c1ccc(OC)c(OC)c1)NC2 (stereo not given) | / | ? | ? | . | . | .
O=C(c1ccco1)N1CCC[C@@]2(CCN(Cc3ccncc3)C2)C1 | / | . | . | . | / | .
CN(C)CCc1nn[nH]n1 | . | . | . | . | . | .
COc1cc2nc(N(C)C)c(CNCCc3c[nH]c4ccccc34)cc2c(OC)c1OC | / | . | .[9.04 µM] | / | / | /
Cc1ccccc1C(=O)Oc1cccc(Nc2ncnc3ccccc23)c1 | / | 13µM | 16µM | / | . | .
O=c1c2ccccc2nc(/C=C\c2ccccc2[N+](=O)[O-])n1-c1ccccc1O | . | 23µM | ? | . | . | .
CCN1CCN(S(=O)(=O)c2ccc(Cl)c(C(=O)Nc3ccc(C(=O)N(CC)CC)cc3)c2)CC1 | . | ? | 15µM | . | . | .
O=C(NC1CCCCC1)N1Cc2ccccc2-n2nncc2C1 | / | . | . | / | . | .
COC(=O)C1=C(c2ccccc2)C[C@@H]2CC[C@H]1N2C(=O)N1CCOCC1 | / | ? | ? | / | . | .
Cc1ccc(C(O)(C(=O)OC(C)C)C(O)c2ccc(F)cc2)cc1 (stereo not given) | / | 20.6µM | ? | / | . | /
CCN(CC)CCCN=Cc1c(O)n(CCc2ccc(OC)c(OC)c2)c(=O)[nH]c1=O | . | . | . | . | . | .
COc1ccc(CCNCc2ccc(C)s2)cc1OC | . | . | . | . | . | .
Cc1ccc(C(=O)Nc2c(C(=O)Nc3ccc(C)c(C)c3)sc3nc(C)cc(C)c23)cc1 | . | 18µM | ? | . | / | .
CC(=O)c1cn(Cc2ccc(F)cc2)c2ccccc12 | / | 18µM | 21µM | . | . | .
N[C@@]1(C(=O)O)CC[C@@H](C(=O)O)C1 | . | . | ? | . | . | .
COc1ccc2c(c1)C(NC(C)=O)CCc1cc(OC)c(OC)c(OC)c1-2 (stereo not given) | / | 0.018µM | 0.0082µM | / | . | .
NCC(CP(=O)(O)O)c1ccc(Cl)cc1 (stereo not given) | . | . | . | ? | / | .
CCOC(=O)c1cccc(NC(=O)NCc2ccc3c(c2)CCN3C(=O)c2ccccc2)c1 | . | 16µM | 16µM | . | / | .
Cc1ccc(Cl)cc1N1CCN(CCN)CC1 | . | ? | 16µM | . | . | .
CC(C)(C#N)O[C@H]1OC(CO)C(O)C(O)C1O (stereo not given in full) | . | . | . | . | / | .
CCOC(=O)[C@]12Cc3cc(Cl)ccc3[C@H]1N(C)C(=O)c1cc(OC)ccc12 | / | 16µM | 23µM | / | 11µM | /
SMILES | TDP1 block | DT40 TDP1 no CPT | DT40 TDP1 CPT | GCN5L2 inh | PLK1 PBD inh | VDR inhibitor
CCNC(=O)[C@H]1O[C@@H](n2cnc3c(N)ncnc32)[C@H](O)[C@@H]1O | . | . | . | . | . | .
CCOC(=O)[C@]12Cc3cc(OC)ccc3[C@H]1N(C)C(=O)c1cc(OC)ccc12 | / | 16µM | ? | / | 9.5µM | /
COc1cc2c(c(OC)c1OC)-c1ccc(OC)c(=O)cc1[C@@H](NC=O)CC2 | . | / | / | ? | / | .
CC1CC2OC2/C=C\C=C/C(=O)Cc2c(Cl)c(O)cc(O)c2C(=O)O1 (stereo not given) | . | / | / | . | / | 45µM
Nc1ccc2c3c(cccc13)-c1ccccc1-2 | / | . | . | / | 9.5µM | .
COc1ccc(CCN)cc1 | . | . | . | . | / | ?
C[C@H]1CNC(=O)c2c(C(=O)Nc3ccc(CNC(=O)OC(C)(C)C)cc3)ncn21 | / | 9.2µM | 14.6µM | / | . | /
CC(C)NCC(O)c1ccc(C2CCCC2)cc1 (stereo not given) | . | 16µM | 16µM | . | . | .
ClCc1ccccn1 | . | / | / | / | / | /
O=C(Nc1ccc2nc(SCC(=O)N3CCOCC3)sc2c1)c1ccc(Cl)cc1 | . | 7.3µM | ? | . | / | .
Cc1ccc2c(c1)C1CN(C)CCC1N2C(=O)CCCN1C(=O)c2cccc3cccc(c23)C1=O (stereo not given) | . | ? | . | . | . | .
COC(=O)C1=C(c2ccc(-c3ccccc3)c(F)c2)C[C@@H]2CC[C@H]1N2C(=O)N1CCC(O)CC1 | . | 9.2µM | 15µM | . | . | .
O=C(Nc1ncccc1O)c1ccc(S(=O)(=O)NCc2ccco2)cc1 | / | 23µM | 21µM | / | . | /
CC1=CC2OC3CC4OC(=O)C=CC=CC(C(C)O)OCC(O)C5(C)OC5C(=O)OCC2(CC1O)C4(C)C31CO1 (stereo not given) | / | 0.15µM | 0.092µM | / | . | .
CCc1nc2ccccc2c(=O)n1-c1ccccc1[N+](=O)[O-] | . | ? | . | . | . | .
CC1OC(=O)C(C(C)C)NC(=O)C(C(C)C)OC(=O)C(C(C)C)NC(=O)C(C)OC(=O)C(C(C)C)NC(=O)C(C(C)C)OC(=O)C(C(C)C)NC(=O)C(C)OC(=O)C(C(C)C)NC(=O)C(C(C)C)OC(=O)C(C(C)C)NC1=O (stereo not given) | . | 0.22µM | 0.18µM | . | / | .
Cc1ncc(CO)c2c1Oc1nc(-c3ccccc3Cl)nc(SCc3ccccc3F)c1C2 | . | 15µM | 15µM | . | / | .
CCCC(=O)NC1=C(N2CC2)C(=O)C(NC(=O)CCC)=C(N2CC2)C1=O | / | 1.6µM | 0.82µM | / | . | .
CC(CNC(=O)c1ccc(CSc2nc3ccncc3n2Cc2ccc(F)cc2)cc1)c1ccccc1 (stereo not given) | . | ? | . | . | / | .
CSc1ccc(C(=O)C2CCCN(Cc3cc4ccccc4[nH]3)C2)cc1 (stereo not given) | . | ? | ? | . | 30µM | 89µM
O=c1c2ccccc2nc(/C=C/c2ccccc2O)n1-c1ccccc1O | / | / | / | . | / | /
O=C1NCN(c2ccccc2)C12CCNCC2 | . | . | . | . | . | .
O=C(Nc1nc2ccccc2s1)c1cccn(Cc2ccccc2)c1=O | . | ? | ? | . | / | .
COC(=O)C1=C(c2ccc(F)cc2OCc2ccccc2)C[C@@H]2CC[C@H]1N2C(=O)NC1Cc2ccccc2C1 | . | 26µM | ? | . | . | .
C[C@H]1COC(=O)[C@H](Cc2ccc(F)cc2)CC/C=C/C[C@@H](CC(=O)N(CCO)Cc2ccccc2)C(=O)N1 | . | 18µM | 23µM | . | . | .
